Measured values taken from PubChem BioAssay (Tox21).
Inconclusive results are not listed. Where a call stands in place of a potency, no number is given. The source made the active and inactive calls. The call rests on the fitted dose curve; in most records, active means well fitted cell-killing curve with a large enough effect in the repeat runs; inconclusive means weak or mixed curves, or effect the other way; inactive means flat fitted curve, though single readings scatter.

Experiment: cAMP Responsive Elements (CRE) small molecule antagonists, cell-based qHTS assay: qHTS cell viability counter screen (AID 2060913); further: nearly all actives have a fitted effect of over 40% in size
Conditions: CRE-bla HEK293T viability, CellTiter-Glo luminescence, 5 h; series mostly up to 92.4 µM
In short: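 CRE-bla HEK293T cells (2,000/well, 18 h) given compound plus NKH477 0.25 uM final for 3 h at 37C; viability counter-screen by CellTiter-Glo luminescence in same wells after 30 min.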

SMILES | Potency
COc1ccc(NC(C)=O)cc1 | inactive
O=S1OCCO1 | inactive
c1c[nH]cn1 | inactive
CCC(C)c1ccccc1O (stereo not given) | inactive
C=C(C)C(=O)OC | inactive
C=C[C@@]1(C)CC(=O)[C@]2(O)[C@@]3(C)[C@@H](O)CCC(C)(C)[C@@H]3[C@H](O)[C@H](OC(C)=O)[C@@]2(C)O1 | inactive
Cc1ccc2nc(-c3ccc(N)cc3)sc2c1S(=O)(=O)O | inactive
N[C@@H](Cc1c[nH]c2ccccc12)C(=O)O | inactive
O=C(c1ccccc1)c1ccccc1 | inactive
CN1CCCC1 | inactive
CC(C)=CCC[C@H](C)CCO | inactive
CC(C)(Oc1ccc(CCNC(=O)c2ccc(Cl)cc2)cc1)C(=O)O | inactive
O=C(O)CCC(=O)O | inactive
CCCCOC(=O)/C=C\C(=O)OCCCC | inactive
COC(=O)/C=C(\C)CCC=C(C)C | inactive
CN1C(=O)CC[C@H]1c1cccnc1 | inactive
CC(=O)OC[C@H]1O[C@@H](n2ncc(=O)[nH]c2=O)[C@H](OC(C)=O)[C@@H]1OC(C)=O | inactive
O=CC(=O)c1ccccc1 | inactive
O=C(NCCO[N+](=O)[O-])c1cccnc1 | inactive
O=C1c2c(O)ccc(Nc3ccc(CCO)cc3)c2C(=O)c2c([N+](=O)[O-])ccc(O)c21 | inactive

SMILES | Potency
Cc1nccn1CC1CCc2c(c3ccccc3n2C)C1=O (stereo not given) | inactive
O=S(=O)(O)c1ccc(O)c2ncccc12 | inactive
CC(=O)C(C)C | inactive
[Cl][Au]([Cl])[Cl] | inactive
Nc1ccc2cc3ccc(N)cc3nc2c1 | inactive
CCCN(CCC)S(=O)(=O)c1ccc(C(=O)O)cc1 | inactive
CC(=O)[C@H]1CC[C@H]2[C@@H]3CC=C4C[C@@H](O)CC[C@]4(C)[C@H]3CC[C@]12C | inactive
Oc1cccc2c(O)cccc12 | inactive
CCCC(=O)OCC(COC(=O)CCC)OC(=O)CCC | inactive
CN=C(N)NC(=O)Nc1c(C)cccc1C | inactive
CC(C)(C)N(CCO)CCO | inactive
CC(C)C(=O)OC(=O)C(C)C | inactive
CN1CCC(=C2c3ccccc3CCc3sccc32)CC1 | inactive
CCCCCCCCCCCCCC(=O)O | inactive
Cc1ccc(O)c(C(C)(C)C)c1 | inactive
O=c1[nH]c2ccc(S(=O)CCN3CCC(Cc4ccc(F)cc4)CC3)cc2o1 (stereo not given) | inactive
Cc1cnc(NC(=O)C2=C(O)c3ccccc3S(=O)(=O)N2C)s1 | inactive
COc1ccc(C(=O)Nc2nc3ccccc3c(NCc3ccccc3)c2C#N)cc1 | inactive
CO[Si](CCCn1c(=O)n(CCC[Si](OC)(OC)OC)c(=O)n(CCC[Si](OC)(OC)OC)c1=O)(OC)OC | inactive
O=C(O)c1ccc(S(=O)(=O)O)cc1C(=O)O | inactive

Experiment: cAMP Responsive Elements (CRE) small molecule agonists, cell-based qHTS assay: qHTS cell viability counter screen (AID 2060914); further: nearly all actives have a fitted effect of over 50% in size
Conditions: CRE-bla HEK293T viability, CellTiter-Glo luminescence, 5 h; series mostly up to 92.4 µM
In short: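 Luminescence read-out (CellTiter-Glo, 30 min RT) of ATP-based viability in CRE-bla HEK 293T cells, run in the same wells as the β-lactamase reporter assay after 3 h compound treatment at 37 °C.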

SMILES | Potency
COc1ccc(NC(C)=O)cc1 | inactive
O=S1OCCO1 | inactive
c1c[nH]cn1 | inactive
CCC(C)c1ccccc1O (stereo not given) | inactive
C=C(C)C(=O)OC | inactive
C=C[C@@]1(C)CC(=O)[C@]2(O)[C@@]3(C)[C@@H](O)CCC(C)(C)[C@@H]3[C@H](O)[C@H](OC(C)=O)[C@@]2(C)O1 | inactive
Cc1ccc2nc(-c3ccc(N)cc3)sc2c1S(=O)(=O)O | inactive
N[C@@H](Cc1c[nH]c2ccccc12)C(=O)O | inactive
O=C(c1ccccc1)c1ccccc1 | inactive
CN1CCCC1 | inactive
CC(C)=CCC[C@H](C)CCO | inactive
CC(C)(Oc1ccc(CCNC(=O)c2ccc(Cl)cc2)cc1)C(=O)O | inactive
O=C(O)CCC(=O)O | inactive
CCCCOC(=O)/C=C\C(=O)OCCCC | inactive
COC(=O)/C=C(\C)CCC=C(C)C | inactive
CN1C(=O)CC[C@H]1c1cccnc1 | inactive
CC(=O)OC[C@H]1O[C@@H](n2ncc(=O)[nH]c2=O)[C@H](OC(C)=O)[C@@H]1OC(C)=O | inactive
O=CC(=O)c1ccccc1 | inactive
O=C(NCCO[N+](=O)[O-])c1cccnc1 | inactive
O=C1c2c(O)ccc(Nc3ccc(CCO)cc3)c2C(=O)c2c([N+](=O)[O-])ccc(O)c21 | inactive

SMILES | Potency
Cc1nccn1CC1CCc2c(c3ccccc3n2C)C1=O (stereo not given) | inactive
O=S(=O)(O)c1ccc(O)c2ncccc12 | inactive
CC(=O)C(C)C | inactive
[Cl][Au]([Cl])[Cl] | inactive
Nc1ccc2cc3ccc(N)cc3nc2c1 | inactive
CCCN(CCC)S(=O)(=O)c1ccc(C(=O)O)cc1 | inactive
CC(=O)[C@H]1CC[C@H]2[C@@H]3CC=C4C[C@@H](O)CC[C@]4(C)[C@H]3CC[C@]12C | inactive
Oc1cccc2c(O)cccc12 | inactive
CCCC(=O)OCC(COC(=O)CCC)OC(=O)CCC | inactive
CN=C(N)NC(=O)Nc1c(C)cccc1C | inactive
CC(C)(C)N(CCO)CCO | inactive
CC(C)C(=O)OC(=O)C(C)C | inactive
CN1CCC(=C2c3ccccc3CCc3sccc32)CC1 | inactive
CCCCCCCCCCCCCC(=O)O | inactive
Cc1ccc(O)c(C(C)(C)C)c1 | inactive
O=c1[nH]c2ccc(S(=O)CCN3CCC(Cc4ccc(F)cc4)CC3)cc2o1 (stereo not given) | inactive
Cc1cnc(NC(=O)C2=C(O)c3ccccc3S(=O)(=O)N2C)s1 | inactive
COc1ccc(C(=O)Nc2nc3ccccc3c(NCc3ccccc3)c2C#N)cc1 | inactive
CO[Si](CCCn1c(=O)n(CCC[Si](OC)(OC)OC)c(=O)n(CCC[Si](OC)(OC)OC)c1=O)(OC)OC | inactive
O=C(O)c1ccc(S(=O)(=O)O)cc1C(=O)O | inactive
